85 compounds from PubChem BioAssay AID1532 (PCMD, 2009) can be followed below.

About 420 (0.38%) of roughly 110,000 compounds were called active. No stated cut-off is given here; in the data, active means inhibition above about 30% (passing the limit was not always enough); inconclusive means no clear call, values can overlap the other calls. Shown is part of a subset that was picked to be rich in actives.

For the assay, the system named is RmlC (dTDP-4-dehydrorhamnose 3,5-epimerase) and RmlD (dTDP-4-dehydrorhamnose reductase), coupled enzyme assay. Briefly: RmlC and RmlD coupled enzyme inhibitors, primary screen, biochemical, 384-well, compound mixtures, retest (AID 1532). To be noted: 384-well mixture HTS, at 5.5 µM, stronger effect = higher value.
Setting [1] is: measured here: mean retest inhibition.

Turning to `CCc1nnc(SCc2cccc(F)c2)nc1CC`, the inhibition is -1.83% (inactive). For `Cc1cccc(Nc2nc(NCCO)nc(N3CCCC3)n2)c1`, the inhibition is -9.11% (inactive). Turning to `COCOc1cc(O)c(C(=O)/C=C/c2ccc(OCOC)c(OCOC)c2)c(OCOC)c1`, the inhibition was 4.09% (inactive). As for `COc1cc(/C=C/CO)cc(OC)c1O[C@@H]1O[C@H](CO)[C@@H](O)[C@H](O)[C@H]1O`, the inhibition was -10.6% (inactive). Same read-out and setting: the result for `CC(C)NC(=O)NCCCCCCS(C)=O` (stereo not drawn) reads -13.8% (inactive); that for `CCCCC1=CC2=CC(=O)C(C)(OC(=O)CC)C(=O)C2=CN1CCCOC(C)C` (stereo not drawn), 21.9% (inactive); that for `CC1=C(C)C(=O)OC(C(C)C2CCC3C4CC=C5CC(OC6OC(COC7OC(CO)C(O)C(O)C7O)C(O)C(O)C6O)CC(O)C5(C)C4CCC23C)C1` (stereo not drawn), -13.2% (inactive). The same measure, in the same setting: in the case of `C/C=C(/C)C(=O)O[C@@H]1c2cc3c(c4c2[C@@]2(CO4)C(=O)C(OC)=C(OC)C=C2C[C@@H](C)[C@H]1C)OCO3` it was -2.38% (inactive); in that of `C/C=C(\C)C(=O)NCCN1C2=NC[C@H](Cc3ccc(O)cc3)N2C[C@@H]1Cc1ccc(OC)cc1`, 6.27% (inactive). Consider `COC(=O)CCCC1=CC2=CC(=O)C(C)(OC(=O)c3cccs3)C(=O)C2=CN1CC(C)C` (stereo not drawn), for which the inhibition is 6.81% (inactive). On the same count and under the same terms, in the case of `O=C(C1=C[C@H](c2coc3ccccc3c2=O)C[C@H](OCc2ccc(CO)cc2)O1)N1CCN(Cc2ccccc2)CC1` it was 13.6% (inactive); in that of `C=CCNC(=O)c1ccc2c3n(nc2c1)-c1ccc(C)cc1CO3`, -4.6% (inactive). As to `C[C@H]1CC[C@]2(O[C@@H](CCO)C[C@@H](O)[C@@H]2O)O1`, the inhibition is 6.2% (inactive). For the compound `C=C1C2C[C@H](O)C(C)(C)[C@@]2(O)[C@H](O)C[C@]23C[C@@](C)(O)[C@H](CC[C@H]12)[C@H]3O` (stereo partly drawn), the inhibition was -7.47% (inactive). Take `CCO[C@H]1OC(C(=O)Nc2ccccc2)=C[C@@H](C2CC2)[C@@H]1CCCO`: the inhibition was -2.12% (inactive). Take `COc1ccc(CCNC(=O)C2CC3Cn4c(nc5cc(C)c(C)cc54)C3N2C)cc1` (stereo not drawn): the inhibition is 5.88% (inactive). The same measure, in the same setting: the result for `O=C(NCc1ccccc1)C1=C[C@@H](c2ccccc2)C[C@@H](OCCCCO)O1` reads -11.4% (inactive); that for `COC(=O)CCCC1=CC2=C(c3ccccc3)C(=O)C(C)(OC(=O)C3CCCC3)C(=O)C2=CN1c1ccc(OC)cc1` (stereo not drawn), 6.14% (inactive).

Regarding `COc1ccc2c(c1)CC[C@@H]1[C@@H]2CC[C@]2(C)C(=O)CC[C@@H]12`, the inhibition was 0.97% (inactive). Regarding `C#CCOCCOCCOCCNc1nc(N2CCN(C(=O)[C@H](C(C)C)n3cc(CCO)nn3)CC2)nc(N2CCN(C(=O)[C@H]([C@@H](C)CC)n3cc(CCCN=C(N)N)nn3)CC2)n1`, the inhibition was 9.85% (inactive).

In the case of `COC(=O)Cc1c(C)c2ccc(OCC(=O)NCc3ccc4c(c3)OCO4)cc2oc1=O`, the inhibition is 12.6% (inactive). Same read-out and setting: the result for `O=C(Oc1ccccc1)Oc1ccc2c(c1)oc(=O)c1ccccc12` reads -16.4% (inactive). With `CC(=O)Oc1ccc2c(C)c(CC(C)O)c(=O)oc2c1` (stereo not drawn), the inhibition is 100% (active). For the same compound, the inhibition under setting [1] is 151%. `CC(=O)Oc1ccc(NC(=O)CCC2CCCCC2)c(C(=O)O)c1`: the inhibition is 0.91% (inactive). With `CC(=O)Nc1cc2ccc(OC(C)=O)cc2oc1=O`, the inhibition (above what the read-out allows, likely interference) is 671% (active). Take `O=C(Nc1cc2ccccc2oc1=O)C1CCCCC1`: the inhibition was -8.93% (inactive).

For `C=CCC1(C(=O)N(C)Cc2ccccc2)CCN(C(=O)OC(C)(C)C)CC1`, the inhibition is 4.78% (inactive). On to `NC(=O)C[C@@H]1NC(=O)CNC(=O)c2cc([N+](=O)[O-])cc(I)c2NCCC(C(N)=O)NC1=O` (stereo partly drawn), for which the inhibition is -2.76% (inactive). For `O=C1c2ccccc2S(=O)(=O)c2cc(N3CCN(c4ccccn4)CC3)ccc21`, the inhibition was -10.5% (inactive). As for `C=CCSc1nnc2c(n1)-c1cccc3cccc-2c13`, the inhibition was 10.4% (inactive). Take `COc1ccc(-c2nc3c(s2)CCc2onc(-c4ccc(Br)cc4)c2-3)cc1`: the inhibition was -14.4% (inactive). The same measure, in the same setting: the result for `COC(C[C@@H](O)C[C@@H](O)[C@H](C)OCc1ccccc1)OC` reads 1.16% (inactive). With `C=CC(COCc1ccccc1)N(Cc1ccccc1)S(=O)(=O)c1ccccc1Br` (stereo not drawn), the inhibition is 14.3% (inactive). Still for that read-out and setting: in the case of `CC(C)C[C@H](CO)Nc1nc(N(C)c2cccc(Cl)c2)c2ncn(C(C)C)c2n1` it was 4.1% (inactive); in that of `NCCCC[C@@H]1NC(=O)[C@H](CCC(=O)O)NC(=O)c2cc([N+](=O)[O-])cc(I)c2NCC[C@@H](C(N)=O)NC1=O`, -2.74% (inactive).

As to `COC(C[C@@H](O)C[C@H](O)[C@H](C)OCc1ccccc1)OC`, the inhibition was 8.66% (inactive). Regarding `COc1cccc(NC(=S)N(CCc2c(C)[nH]c3ccccc23)Cc2ccco2)c1`, the inhibition is -5.74% (inactive). The same measure, in the same setting: in the case of `O=c1cc(-c2ccccc2)[nH]c2cc(F)ccc12` it was 2.31% (inactive); in that of `C=CCCN(Cc1ccccc1)S(=O)(=O)c1ccccc1Br`, 17.6% (inactive). As to `COc1ccccc1-c1nc(C#N)c(N2CCC(C(N)=O)CC2)o1`, the inhibition is 31.8% (active). For the same compound, under setting [1], the inhibition is 33.6%.

Take `COc1ccccc1-c1nnc(SCC(=O)N2CC(C)CC(C)C2)o1` (stereo not drawn): the inhibition was -13.8% (inactive).

`CC1CCN(c2oc(-c3ccccc3F)nc2C#N)CC1`: the inhibition is 19.3% (inactive). On the same count and under the same terms, in the case of `O=C(NC1CC1)C1=C[C@H](c2coc3ccccc3c2=O)C[C@H](OCCCCO)O1` it was -32.1% (inactive); in that of `O=C(C1=C[C@H](C2CC2)C[C@H](OCc2ccc(CO)cc2)O1)N1CCN(Cc2ccccc2)CC1`, 2.28% (inactive). Consider `COc1ccc(-c2nnc(SCC(=O)c3ccc4c(c3)OCCO4)o2)cc1`, for which the inhibition is -6.96% (inactive).

Consider `CC(C)(C)OC(=O)NCCCC1=CC2=CC(=O)C(C)(OC(=O)c3ccco3)C(=O)C2=CO1` (stereo not drawn), for which the inhibition was -13.3% (inactive). On the same count and under the same terms, in the case of `NC(=O)CC[C@@H]1NC(=O)[C@H](CO)NC(=O)c2cc([N+](=O)[O-])cc(I)c2NCC[C@@H](C(N)=O)NC1=O` it was -1.33% (inactive); in that of `CC(=O)n1cc([C@@H]2C=C(C(=O)N3CCN(Cc4ccc5c(c4)OCO5)CC3)O[C@H](OCc3ccc(CO)cc3)C2)c2ccccc21`, 5.68% (inactive); in that of `CCn1c(=N)c(S(=O)(=O)c2ccc(F)cc2)cc2c(=O)n3ccccc3nc21`, -13.4% (inactive). Turning to `CCOC(=O)c1c(NC(=O)C(C)Sc2c[nH]c3ccccc23)sc2c1CCC2` (stereo not drawn), the inhibition is -9.18% (inactive). The same measure, in the same setting: the result for `COC(C[C@H](O)CC(=O)COCc1ccccc1)OC` reads -6.86% (inactive); that for `CCC(C)[C@@H](C(=O)N1CCNCC1)n1cc(CCCCN)nn1` (stereo partly drawn), -10% (inactive).

For the compound `C=CCOC(=O)C1=C[C@H](c2ccc(Br)cc2)C[C@H](OCCCCO)O1`, under setting [1], the inhibition worked out at 3.33%. On to `CCO[C@H]1OC(C(=O)O)=C[C@@H](C2CCCCC2)[C@@H]1CCCO`, for which the inhibition is -6.81% (inactive). Consider `CC1=C(N2CCN(c3ncccn3)CC2)CCC1=O`, for which the inhibition was 12.7% (inactive). The same measure, in the same setting: the result for `C[C@@H]1NC(=O)c2cc([N+](=O)[O-])cc(F)c2NCCC[C@@H](C(N)=O)NC(=O)[C@H](CC(N)=O)NC1=O` reads 5.67% (inactive). Consider `CCOC(=O)/C=C/c1ccc(C(F)(F)F)cc1S(=O)(=O)NC(C)(C)C`, for which the inhibition is 32.4% (inactive). In addition, the inhibition under setting [1] was -3.06%.

For `COc1ccc(-c2cc3ccc(OCc4nn[nH]n4)cc3oc2=O)cc1`, the inhibition is 94.2% (inactive). Moreover, the inhibition under setting [1] worked out at 82.7%. The matching figures for `CCCc1cc(=O)oc2c(C)c(O)c(CN3CCCCC3)cc12`: 125% (inactive) and 66.6%. For `COc1cccc(-c2nnc(N(C)C(=O)c3ccno3)s2)c1`, the inhibition was 11.7% (inactive).

Regarding `CN1CCCc2cc(C#N)c(=O)[nH]c21`, the inhibition is 48.2% (active). Also, the inhibition under setting [1] was determined as 113%. Regarding `C#CCO[C@@H]1C[C@H](n2cnc3c(=O)[nH]c(NC(=O)C(C)C)nc32)O[C@@H]1CO`, the inhibition is 17.4% (inactive).

As for `CCO[C@@H]1OC(C(=O)NC2CC2)=C[C@H](C)[C@H]1CCCO`, the inhibition was -10.3% (inactive). The same measure, in the same setting: in the case of `CC(=O)Nc1sc2c(c1C(c1cccc(F)c1)N1CCN(CCO)CC1)CCCC2` (stereo not drawn) it was -13.5% (inactive); in that of `CCOC(=O)c1ccc(NC(=O)c2c(N)n(C)c(=O)[nH]c2=O)cc1`, 8.64% (inactive); in that of `CC(C)(C)CN1C(=O)C(=O)NC[C@H]1Cc1cccc2ccccc12`, -1.48% (inactive). With `COc1ccc(C2/C=C\CN(S(=O)(=O)c3cccs3)CC(=O)N2Cc2ccc(F)cc2)cc1` (stereo not drawn), the inhibition was -18.6% (inactive). `CC(=O)Nc1cccc(-c2cnc3ccccc3n2)c1`: the inhibition was 13.8% (inactive). Consider `CCC(=O)Nc1cccc(C2=NOC3(C2)C[C@@H](C(N)=O)N(C(=O)c2cc([N+](=O)[O-])cc([N+](=O)[O-])c2C)C3)c1` (stereo partly drawn), for which the inhibition is 4.35% (inactive).

As for `Cc1ccc(-c2cc(=O)c3ccc(F)cc3[nH]2)cc1`, the inhibition is -13.2% (inactive). On the same count and under the same terms, the result for `CC1(C)CC[C@]2(C(=O)O)CC[C@]3(C)C(=CCC4[C@@]5(C)CC[C@H](O)C(C)(C)C5[C@H](O)C[C@]43C)[C@@H]2C1` (stereo partly drawn) reads -10.3% (inactive); that for `C/C=C(\C)C(=O)N1CC2(CC(c3cccc(NC(=O)CCCCC)c3)=NO2)C[C@@H]1C(N)=O` (stereo partly drawn), -5.61% (inactive); that for `CCOC(=O)N1CCN(C(=O)c2cc3c(ccc4ccccc43)oc2=O)CC1`, 2.38% (inactive). The same measure, in the same setting: in the case of `C#CCNC(=O)C1=C[C@@H](c2ccccc2)[C@H](CCCO)[C@@H](OCC)O1` it was 0.66% (inactive).

As to `COC(=O)Nc1c(C)n(C)n(-c2ccccc2)c1=O`, the inhibition was 3.72% (inactive). On the same count and under the same terms, in the case of `COC(C[C@@H]1O[C@@H]1C(=O)[C@H](C)OCc1ccccc1)OC` it was -11.7% (inactive).

In the case of `CC1(OC(=O)CCc2ccccc2)C(=O)C=C2C=C(c3ccc(C#N)cc3)N(CCc3ccccn3)C=C2C1=O` (stereo not drawn), the inhibition was 3.85% (inactive). Still for that read-out and setting: the result for `CN1CCN(C(CNS(=O)(=O)c2cccs2)c2cccnc2)CC1` (stereo not drawn) reads -1.39% (inactive).

Regarding `COc1ccc(CNC(=O)[C@@H]2CC=C[C@@H]3CCN(C4CC4)C(=O)[C@@H]32)cc1`, the inhibition is 4.14% (inactive). On the same count and under the same terms, the result for `Cn1ccnc1-c1nnn(-c2ccc(F)cc2)n1` reads -8.61% (inactive); that for `CN(C(=O)C1CCOC1)c1nnc(-c2cccnc2)s1` (stereo not drawn), -5.38% (inactive). On to `CN1CCN(C(=O)C2=C[C@H](c3ccc4c(c3)OCO4)C[C@H](OCc3ccc(CO)cc3)O2)CC1`, for which the inhibition was 8.25% (inactive). Turning to `CC(=O)Nc1ccc(NC(=O)c2sc3nc4c(c(-c5ccc(C)cc5)c3c2N)CCC4)cc1`, the inhibition was 47.9% (active). Under setting [1], the inhibition was 82.8%. As for `Cc1c(NC(=O)c2coc(=O)c(Br)c2)c(=O)n(-c2ccccc2)n1C`, the inhibition was 75.6% (active). In addition, under setting [1], the inhibition is 104%. With `CN(C(=O)c1ccno1)c1nnc(-c2cccnc2)s1`, the inhibition is 11.4% (inactive).
